Active and inactive are the calls of the source. Unless noted, the rule behind the calls is not given here.
Experiments:
[1] = system: Wnt5a (protein binding on small-molecule microarray); assay: small molecules binding Wnt5a protein – biophysical, small-molecule microarray, 635/667 nm fluorescence, primary screen (AID 1142); conditions: 635 nm fluorescence, higher = more signal;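 note: fluorescence read at 667 nm with signal to noise per printed feature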
[2] = ATP-based viability of Huh7 replicon cells – cell-based, CellTiter-Glo luminescence, basal, 48 h, cytotoxicity control for HCV replication inhibitor project, primary screen (AID 1143); conditions: higher = more signal, called active from +8 up or from −8 down;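 note: Huh7 hepatoma cells carrying a hepatitis C replication reporter with no stimulus; test concentration not given here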
[3] = Pseudomonas biofilm growth suppression – PAO1 strain, BacTiter-Glo luminescence, LB-PBS, primary screen (AID 1144); conditions: P. aeruginosa PAO1 biofilm, 12 h, higher = more signal
[4] = basal CRE-LacZ reporter activity in PC12 – cell-based, unstimulated, primary screen (AID 1145); conditions: no forskolin, luminescence, 4.5 h, higher = more signal, called active from +8 up or from −8 down
[5] = forskolin-driven CRE-LacZ activity in PC12 – cell-based, CRE-LacZ reporter, forskolin-stimulated, primary screen (AID 1146); conditions: luminescence, 4.5 h, higher = more signal, called active from +8 up or from −8 down;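 note: PC12 cells with 6xCRE LacZ reporter stimulated by forskolin 10 µM; beta-galactosidase reporter signal reflecting CREB driven transcription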
[6] = target: Streptavidin (Streptomyces avidinii) (UniProt P22629); assay: compounds binding control protein streptavidin – biophysical, small-molecule microarray, 635/667 nm fluorescence, artefact control for SMM compound annotation, primary screen (AID 1147); conditions: higher = more signal;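 note: signal reflects streptavidin binding to arrayed compounds as a control protein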
Chain of Streptavidin (Streptomyces avidinii) (P22629 whole entry, looked up): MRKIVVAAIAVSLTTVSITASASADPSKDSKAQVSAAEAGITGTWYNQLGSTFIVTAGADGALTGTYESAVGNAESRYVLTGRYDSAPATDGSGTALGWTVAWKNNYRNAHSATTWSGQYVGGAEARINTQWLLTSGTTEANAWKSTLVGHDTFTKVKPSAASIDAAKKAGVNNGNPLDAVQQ

[7] = probe aInhba binding on compound microarray – biochemical, small-molecule microarray, 635/667 nm fluorescence, primary screen (AID 1148); conditions: higher = more signal;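 note: score merges 667nm spot fluorescence with signal-to-noise for antibody binding to printed compounds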
Torsin-1A (Homo sapiens) [8] = target: Torsin-1A (Homo sapiens) (UniProt O14656); assay: TOR1A wild-type binding on microarray – cell lysate, small-molecule microarray, lysate, 635/667 nm, primary screen (AID 1149); conditions: COS7 hTOR1A-WT lysate, 635 nm fluorescence, higher = more signal
Chain of Torsin-1A (Homo sapiens) (O14656 whole entry, looked up): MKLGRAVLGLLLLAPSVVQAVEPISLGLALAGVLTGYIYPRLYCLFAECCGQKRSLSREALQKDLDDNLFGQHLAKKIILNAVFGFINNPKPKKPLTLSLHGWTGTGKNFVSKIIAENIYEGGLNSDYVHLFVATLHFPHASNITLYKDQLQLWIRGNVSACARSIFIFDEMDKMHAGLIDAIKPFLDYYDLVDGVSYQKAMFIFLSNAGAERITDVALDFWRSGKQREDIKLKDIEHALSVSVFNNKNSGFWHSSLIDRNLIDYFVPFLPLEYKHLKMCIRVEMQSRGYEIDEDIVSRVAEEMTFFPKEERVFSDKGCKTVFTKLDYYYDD

Torsin-1A (Homo sapiens) [9] = target: Torsin-1A (Homo sapiens) (UniProt O14656); assay: torsin A mutant lysate binding on microarrays – cell lysate, small-molecule microarray, COS7 lysate, 635/667 nm fluorescence, primary screen (AID 1150); conditions: COS7 hTOR1A mutant lysate, 635 nm fluorescence, higher = more signal;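 note: score pools 667 nm emission and signal to noise measuring lysate protein binding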
[10] = system: Sonic hedgehog protein (Shh); assay: Sonic hedgehog microarray binding compounds – biochemical, small-molecule microarray, 635/667 nm fluorescence, primary screen (AID 1151); conditions: 635 nm fluorescence, higher = more signal;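 note: Shh protein binding to compounds spotted on small-molecule microarray slides; score combines spot fluorescence intensity with signal-to-noise across triplicate slides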
[11] = optical density shifts of acrAB sulA E. coli – strain DRC41, OD650, 48 h, E. coli filamentation inducer project, primary screen (AID 1152); conditions: higher = more signal, called active from +8 up or from −8 down;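 note: E. coli MC1000 strain DRC41 lacking acrAB efflux pump and sulA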
[12] = probe aLefty1 binding on compound microarray – biochemical, small-molecule microarray, 635/667 nm fluorescence, primary screen (AID 1153); conditions: higher = more signal;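 note: score merges spot fluorescence with signal-to-noise ratio from the scanned slide images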
[13] = plasmodial surface anion channel blockers, osmotic lysis – cell-based, P. falciparum Indochina, OD700, 1 h, primary screen (AID 1154); conditions: P. falciparum Indochina infected RBC osmotic lysis, higher = more signal, called active from +8 up or from −8 down
[14] = plasmodial surface anion channel blockers, osmotic lysis – cell-based, P. falciparum Indochina, OD700, 2 h, primary screen (AID 1155);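 note: lysis reports solute entry through the parasite surface anion channel PSAC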; conditions: P. falciparum Indochina infected erythrocytes, higher = more signal, called active from +8 up or from −8 down
[15] = changes in parasitized red cell lysis, either direction – P. falciparum Indochina, OD700, 3 h, PSAC antagonist project, primary screen (AID 1156); conditions: P. falciparum-infected erythrocytes, osmotic lysis, higher = more signal, called active from +8 up or from −8 down
[16] = plasmodial surface anion channel blockers, osmotic lysis – cell-based, P. falciparum Indochina, OD700, 18 h, primary screen (AID 1157); conditions: P. falciparum Indochina infected erythrocytes, osmotic lysis OD700, 18 h; higher = more signal, called active from +8 up or from −8 down
[17] = S6 kinase pathway phospho-S6 level changes – cell-based, A549, cytoblot, luminescence, serum-stimulated, primary screen (AID 1158); conditions: 5 h, higher = more signal;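 note: serum-stimulated A549 lung adenocarcinoma cells; signal is phosphorylated S6 detected by cytoblot immunostaining with HRP secondary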
[18] = target: NADPH oxidase 2 (Homo sapiens) (UniProt P04839); assay: compounds shifting NOX2 Amplex Red fluorescence – cell-based, HEK293-NOX2, PMA-stimulated, NOX inhibitor project, primary screen (AID 1159); conditions: 45 min, higher = more signal, called active from +8 up or from −8 down; note: test concentration not given here
Chain of NADPH oxidase 2 (Homo sapiens) (P04839 whole entry, looked up): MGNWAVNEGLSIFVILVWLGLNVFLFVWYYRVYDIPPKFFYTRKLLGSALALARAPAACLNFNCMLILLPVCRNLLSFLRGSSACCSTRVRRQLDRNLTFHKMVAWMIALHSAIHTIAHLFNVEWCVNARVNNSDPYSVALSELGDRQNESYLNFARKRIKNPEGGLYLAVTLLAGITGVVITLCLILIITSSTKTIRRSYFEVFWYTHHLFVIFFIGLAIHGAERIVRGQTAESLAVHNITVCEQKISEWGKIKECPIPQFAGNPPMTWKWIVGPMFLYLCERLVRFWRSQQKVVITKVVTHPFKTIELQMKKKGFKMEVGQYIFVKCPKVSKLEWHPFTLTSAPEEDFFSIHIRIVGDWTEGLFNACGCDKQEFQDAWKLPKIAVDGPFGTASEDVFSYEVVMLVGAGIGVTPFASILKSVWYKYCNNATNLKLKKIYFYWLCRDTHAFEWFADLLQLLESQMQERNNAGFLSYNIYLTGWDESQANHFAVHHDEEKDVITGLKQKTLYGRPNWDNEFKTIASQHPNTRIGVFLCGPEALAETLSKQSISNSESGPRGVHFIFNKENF

[19] = target: NADPH oxidase 4 (Homo sapiens) (UniProt Q9NPH5); assay: compounds shifting NOX4 Amplex Red fluorescence – cell-based, HEK293-NOX4, tetracycline-induced, NOX inhibitor project, primary screen (AID 1160); conditions: HEK293-NOX4, Amplex Red H2O2 fluorescence, 45 min; higher = more signal, called active from +8 up or from −8 down
Chain of NADPH oxidase 4 (Homo sapiens) (Q9NPH5 whole entry, looked up): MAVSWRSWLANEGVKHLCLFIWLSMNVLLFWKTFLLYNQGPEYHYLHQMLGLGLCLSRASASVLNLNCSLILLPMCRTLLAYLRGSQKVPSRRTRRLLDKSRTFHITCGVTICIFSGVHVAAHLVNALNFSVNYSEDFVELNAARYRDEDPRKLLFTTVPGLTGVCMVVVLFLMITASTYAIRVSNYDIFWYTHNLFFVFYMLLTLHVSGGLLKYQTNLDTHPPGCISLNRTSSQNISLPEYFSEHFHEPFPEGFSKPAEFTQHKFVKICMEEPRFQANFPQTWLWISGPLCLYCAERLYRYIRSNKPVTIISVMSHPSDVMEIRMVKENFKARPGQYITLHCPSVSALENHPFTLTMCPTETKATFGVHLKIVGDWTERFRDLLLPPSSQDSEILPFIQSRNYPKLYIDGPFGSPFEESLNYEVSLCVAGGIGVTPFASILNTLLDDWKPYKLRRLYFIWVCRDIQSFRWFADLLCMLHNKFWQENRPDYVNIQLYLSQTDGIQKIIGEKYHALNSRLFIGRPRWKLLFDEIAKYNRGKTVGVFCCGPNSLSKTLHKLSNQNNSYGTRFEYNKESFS

[20] = target: NADPH oxidase 5 (Homo sapiens) (UniProt Q96PH1); assay: compounds shifting NOX5 Amplex Red fluorescence – cell-based, HEK293-NOX5, NOX inhibitor project, primary screen (AID 1161); conditions: HEK293-NOX5, ionomycin, 45 min, higher = more signal
Chain of NADPH oxidase 5 (Homo sapiens) (Q96PH1 whole entry, looked up): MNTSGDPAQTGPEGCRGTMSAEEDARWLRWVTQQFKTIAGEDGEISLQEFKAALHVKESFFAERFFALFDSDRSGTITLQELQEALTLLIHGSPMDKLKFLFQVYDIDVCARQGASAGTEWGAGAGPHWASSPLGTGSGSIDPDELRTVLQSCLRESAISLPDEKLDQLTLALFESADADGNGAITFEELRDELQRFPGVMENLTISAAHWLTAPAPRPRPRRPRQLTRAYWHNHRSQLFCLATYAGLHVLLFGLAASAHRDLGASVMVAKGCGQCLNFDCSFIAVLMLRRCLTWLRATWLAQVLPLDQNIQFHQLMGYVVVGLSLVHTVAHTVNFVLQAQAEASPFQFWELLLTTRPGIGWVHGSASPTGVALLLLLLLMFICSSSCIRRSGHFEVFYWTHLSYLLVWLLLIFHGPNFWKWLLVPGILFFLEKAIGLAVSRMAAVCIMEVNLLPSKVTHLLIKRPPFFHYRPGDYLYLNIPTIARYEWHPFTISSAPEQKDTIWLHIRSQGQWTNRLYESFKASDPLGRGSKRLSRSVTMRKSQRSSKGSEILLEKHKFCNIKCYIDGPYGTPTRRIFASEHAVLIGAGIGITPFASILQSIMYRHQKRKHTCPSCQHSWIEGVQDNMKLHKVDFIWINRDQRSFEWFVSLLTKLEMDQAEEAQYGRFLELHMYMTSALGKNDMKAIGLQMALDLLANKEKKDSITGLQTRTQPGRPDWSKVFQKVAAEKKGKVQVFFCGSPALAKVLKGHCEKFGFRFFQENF

Compound | composite z-score [1] | z-score [2] | z-score [3] | z-score [4] | z-score [5] | composite z-score [6] | composite z-score [7] | composite z-score (Torsin-1A (Homo sapiens) [8]) | composite z-score (Torsin-1A (Homo sapiens) [9]) | composite z-score [10] | z-score [11] | composite z-score [12] | z-score [13] | z-score [14] | z-score [15] | z-score [16] | z-score [17] | z-score [18] | z-score [19] | z-score [20]
C=CCC(OC(C)=O)[C@@H]1[C@@H](N(Cc2ccc(-c3ccccc3)cc2)C(=O)c2cccc3ccccc23)c2cc(OCCCO)ccc2N1C(=O)c1ccc(-c2ccccc2)cc1 (stereo not given in full) | 0.0826 | -1.6 (inactive) | -0.915 (inactive) | 0.6 (inactive) | -0.531 (inactive) | 0.232 | 0.0979 | -0.0396 | 0.499 | 0.362 | 0.82 (inactive) | 0.46 | 0.353 (inactive) | 1.06 (inactive) | -0.291 (inactive) | 0.358 (inactive) | 0.121 | 0.299 (inactive) | -0.394 (inactive) | -4.31
O=C1c2ccccc2[C@](Cc2ccccc2I)(C(=O)NCCN2CCOCC2)[C@H](c2ccc(CO)cc2)N1C1CCCCC1 | 0.379 | -3.69 (inactive) | 0.155 (inactive) | -0.168 (inactive) | -0.0922 (inactive) | 0.934 | 0.216 | 0.873 | 0.469 | 1.52 | 0.0237 (inactive) | 0.373 | 3.66 (inactive) | 0.814 (inactive) | 0.664 (inactive) | 0.5 (inactive) | -0.164 | 0.155 (inactive) | 0.784 (inactive) | 0.958
CCCCCCc1nc(-c2cc(C)c(OC)c(C)c2)cc2c1[Si](C(C)C)(C(C)C)OC2 | -0.227 | -2.72 (inactive) | -0.661 (inactive) | -0.0989 (inactive) | 0.0738 (inactive) | 0.0643 | 0.131 | -0.646 | -0.384 | 0.985 | 0.488 (inactive) | 0.147 | 0.827 (inactive) | -0.0892 (inactive) | 0.193 (inactive) | -0.351 (inactive) | 0.296 | -5.61 (inactive) | -1.72 (inactive) | -3.75
C=C[C@H](CO)NS(=O)(=O)c1ccc(Br)cc1 | -0.269 | 0.116 (inactive) | 0.564 (inactive) | 0.643 (inactive) | 1.79 (inactive) | 0.257 | -0.159 | 0.0757 | -0.0632 | 0.156 | 1.25 (inactive) | -0.24 | -0.261 (inactive) | -0.102 (inactive) | -0.154 (inactive) | 0.325 (inactive) | 0.0242 | 2.3 (inactive) | 0.447 (inactive) | 0.264
CO[C@H]1O[C@H](CO)[C@@H](OC(=O)Nc2ccc(C(F)(F)F)cc2)[C@H](OC(=O)Nc2ccc3c(c2)OCO3)[C@@H]1OC(=O)Nc1ccc2c(c1)OCO2 | 0.246 | -4.31 (inactive) | 0.999 (inactive) | 0.652 (inactive) | -1.93 (inactive) | 0.273 | -0.157 | 1.81 | 1.23 | 0.57 | -0.112 (inactive) | 0.199 | 25.8 (active) | 15.3 (active) | 3.6 (inactive) | 1.77 (inactive) | -0.176 | -0.794 (inactive) | -0.393 (inactive) | -0.486
C=CC1(C(=O)OC)CC=C(C(=O)OC)CC1 (stereo not given) | 0.181 | -1.3 (inactive) | 0.132 (inactive) | 0.332 (inactive) | 0.0857 (inactive) | 0.596 | -0.154 | 0.226 | 0.823 | 0.434 | 0.2 (inactive) | 0.0262 | 0.655 (inactive) | -0.87 (inactive) | -1.3 (inactive) | -1.96 (inactive) | 0.674 | 0.379 (inactive) | -0.389 (inactive) | -0.0703
C=CCNC(=O)[C@@H]1[C@H]2C(=O)O[C@H](c3ccccc3)[C@H](c3ccccc3)N2[C@H](c2ccc(OCCO)cc2)[C@@]12C(=O)Nc1ccc(C#CCC(C(=O)OC)C(=O)OC)cc12 | 0.187 | -3.86 (inactive) | 0.827 (inactive) | 0.488 (inactive) | -1.19 (inactive) | 0.316 | 0.573 | 0.309 | 1.46 | 1.49 | 1.13 (inactive) | 0.0973 | 5.24 (inactive) | 1.59 (inactive) | 1.28 (inactive) | 0.653 (inactive) | -0.186 | 2.32 (inactive) | 0.186 (inactive) | 0.236
C[N+](C)(C)CCCCNC(=O)[C@@H]1C[C@@H]2C(=O)N[C@@H](Cc3ccccc3)C(=O)N2[C@@H]1c1cccc(OCCO)c1 | 0.175 | -0.36 (inactive) | -0.314 (inactive) | -0.26 (inactive) | -0.471 (inactive) | -1.02 | -0.179 | 0.938 | 0.713 | 1.91 | 1.04 (inactive) | -0.0094 | 3.16 (inactive) | 0.469 (inactive) | -1.44 (inactive) | 0.13 (inactive) | 1.91 | -0.682 (inactive) | -0.331 (inactive) | 0.856

— PubChem BioAssay
